A short description of assay [1]: qHTS assay to identify aromatase inhibitors - cell viability counter screen (AID 743084).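 Also: cells stimulated with testosterone during compound exposure; nearly all actives have a fitted effect of over 55% in size.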 Also: potency is read from the fitted curve at half-maximal effect.
Assay [2] concerns the target Aryl hydrocarbon receptor (Homo sapiens) (UniProt P35869). Kind of assay: qHTS assay to identify small molecule that activate the aryl hydrocarbon receptor (AhR) signaling pathway (AID 743085).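 Also: HG2L7.5c1 human HepG2 liver cells with stably integrated DRE-driven firefly reporter; series mostly up to about 70 µM; nearly all actives have a fitted effect of over 15% in size.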 The method, boiled down: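 Compounds were tested in HepG2 hepatocellular carcinoma cells harbouring a stably integrated luciferase gene under control of 20 DREs. Increased reporter signal after 24 h treatment at 37C was taken as AhR activation.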
(Quantitative high-throughput screening tests each substance at several concentrations.)

A short description of assay [3]: qHTS assay to identify small molecule that activate the aryl hydrocarbon receptor (AhR) signaling pathway - cell viability counter screen (AID 743086).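 Also: HepG2 liver cells carrying the AhR DRE luciferase reporter; series mostly up to about 70 µM; nearly all actives have a fitted effect of over 45% in size.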 The method, boiled down:
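HepG2-AhR-luc (HG2L7.5c1) cells, 4000/well, were preincubated 5 h at 37C, exposed to compound in qHTS format for 24 hr at 37C, then given CellTiter-Fluor for 30 min; viability was read as fluorescence in the reporter wells.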

In assay [4] the target is Peroxisome proliferator-activated receptor gamma (Homo sapiens) (UniProt P37231). Kind of assay: qHTS assay to identify small molecule agonists of the peroxisome proliferator-activated receptor gamma (PPARg) signaling pathway (AID 743094; active = well fitted activation curve with a large enough effect in the signal ratio in the repeat runs, not every such curve was filed as active; the % refers to the signal ratio). The method, boiled down:
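GeneBLAzer PPARg UAS-bla HEK293H cells carrying a stably integrated beta-lactamase reporter were pre-incubated 5 h at 37C, then exposed to compounds in DMSO for 17 h at 37C; LiveBLAzer B/G FRET substrate was added for 1 h at room temperature and fluorescence read.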

Assay [5] can be described thus: qHTS assay to identify small molecule antagonists of the peroxisome proliferator-activated receptor gamma (PPARg) signaling pathway - cell viability counter screen (AID 743194). Also: nearly all actives have a fitted effect of over 55% in size. The method, boiled down: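 PPARg-UAS-bla HEK293H cells were plated, rested 5 h at 37 C, then treated with compounds plus rosiglitazone (50 nM final) for 17 h at 37 C; viability was then read by CellTiter-Glo luminescence after 30 min at room temperature.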

Assay [6] can be described thus: qHTS assay for small molecule agonists of the antioxidant response element (ARE) signaling pathway (AID 743202; active = well fitted activation curve with a large enough effect in the signal ratio in the repeat runs, not every such curve was filed as active; the % refers to the signal ratio). The method, boiled down: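 Compounds delivered in DMSO to ARE-bla HepG2 cells (2,000 cells/well, pre-incubated 5 h) and left 16 h at 37 C. LiveBLAzer B/G FRET substrate then added for 2 h at RT before fluorescence reading.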
Assay [7] is described as follows: qHTS assay for small molecule agonists of the antioxidant response element (ARE) signaling pathway - cell viability counter screen (AID 743203; calls by dose curve; also: nearly all actives have a fitted effect of over 55% in size). The method, boiled down:
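CellSensor ARE-bla HepG2 cells, 2,000 per well, rested 5 hrs at 37C/5% CO2, then exposed to compound in DMSO for 16 hrs; viability read as CellTiter-Glo luminescence after 30 min at room temperature, in the reporter wells.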

A short description of assay [8]: qHTS assay for small molecule activators of the heat shock response signaling pathway - cell viability counter screen (AID 743209). Also: nearly all actives have a fitted effect of over 50% in size. The method, boiled down:
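CellSensor HSE-bla HeLa cells, plated overnight at 37 C/5% CO2, were exposed to compounds in DMSO for 5 h at 37 C. Viability was then read in the same wells by CellTiter-Glo luminescence after 30 min at room temperature.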

Assay [9] in a line: qHTS assay for small molecule activators of the heat shock response signaling pathway (AID 743210; active = well fitted activation curve with a large enough effect in the signal ratio in the repeat runs, with a control signal flat, not every such curve was filed as active; the % refers to the signal ratio;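 also: HeLa cells with beta-lactamase reporter driven by heat shock elements; series mostly up to about 63 µM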). The method, boiled down:
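Reporter gene assay: HeLa cells stably bearing an HSE-bla construct, compound treatment 5 h at 37 C, LiveBLAzer substrate 2.5 h at RT, fluorescence intensity.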

Assay [10] concerns the target Peroxisome proliferator-activated receptor gamma (Homo sapiens) (UniProt P37231). Kind of assay: qHTS assay to identify small molecule antagonists of the peroxisome proliferator-activated receptor gamma (PPARg) signaling pathway (AID 743191; calls by dose curve; also: series mostly up to about 63 µM; nearly all actives have a fitted effect of over 30% in size). The method, boiled down: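 GeneBLAzer PPARg UAS-bla HEK293H cells carrying a UAS-driven beta-lactamase reporter were plated at 3000 cells/well, preincubated 5 h at 37C, then given compound for 17 h at 37C; LiveBLAzer B/G FRET substrate was read after 1 h at room temperature.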

This passage reports Potency and outcome results from PubChem BioAssay (Tox21).

Records with an inconclusive call do not appear. Calls of active or inactive are those of the source. Unless noted, calls follow the shape of the dose curve; as a rule, active = well fitted curve in the direction sought with a large enough effect in the repeat runs; inconclusive = weak or mixed curves; inactive = no such curve, though single readings can be large; an effect the other way counts as inactive or inconclusive.

Peroxisome proliferator-activated receptor gamma (Homo sapiens), sequence (P37231 whole entry, looked up): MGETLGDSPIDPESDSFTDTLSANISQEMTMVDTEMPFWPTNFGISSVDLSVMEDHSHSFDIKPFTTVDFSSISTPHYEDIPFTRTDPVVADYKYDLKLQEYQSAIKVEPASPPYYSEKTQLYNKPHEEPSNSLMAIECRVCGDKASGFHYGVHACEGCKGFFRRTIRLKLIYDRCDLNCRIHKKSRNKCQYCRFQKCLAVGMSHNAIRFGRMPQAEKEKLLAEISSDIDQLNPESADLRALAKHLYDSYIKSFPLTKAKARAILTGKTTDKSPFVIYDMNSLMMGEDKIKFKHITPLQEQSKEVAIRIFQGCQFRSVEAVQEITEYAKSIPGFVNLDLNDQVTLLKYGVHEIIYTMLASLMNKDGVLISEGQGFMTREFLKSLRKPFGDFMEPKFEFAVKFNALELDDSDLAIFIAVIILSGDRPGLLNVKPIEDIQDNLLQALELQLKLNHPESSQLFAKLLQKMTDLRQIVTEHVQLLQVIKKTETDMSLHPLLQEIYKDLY
Aryl hydrocarbon receptor (Homo sapiens), sequence (P35869 whole entry, looked up): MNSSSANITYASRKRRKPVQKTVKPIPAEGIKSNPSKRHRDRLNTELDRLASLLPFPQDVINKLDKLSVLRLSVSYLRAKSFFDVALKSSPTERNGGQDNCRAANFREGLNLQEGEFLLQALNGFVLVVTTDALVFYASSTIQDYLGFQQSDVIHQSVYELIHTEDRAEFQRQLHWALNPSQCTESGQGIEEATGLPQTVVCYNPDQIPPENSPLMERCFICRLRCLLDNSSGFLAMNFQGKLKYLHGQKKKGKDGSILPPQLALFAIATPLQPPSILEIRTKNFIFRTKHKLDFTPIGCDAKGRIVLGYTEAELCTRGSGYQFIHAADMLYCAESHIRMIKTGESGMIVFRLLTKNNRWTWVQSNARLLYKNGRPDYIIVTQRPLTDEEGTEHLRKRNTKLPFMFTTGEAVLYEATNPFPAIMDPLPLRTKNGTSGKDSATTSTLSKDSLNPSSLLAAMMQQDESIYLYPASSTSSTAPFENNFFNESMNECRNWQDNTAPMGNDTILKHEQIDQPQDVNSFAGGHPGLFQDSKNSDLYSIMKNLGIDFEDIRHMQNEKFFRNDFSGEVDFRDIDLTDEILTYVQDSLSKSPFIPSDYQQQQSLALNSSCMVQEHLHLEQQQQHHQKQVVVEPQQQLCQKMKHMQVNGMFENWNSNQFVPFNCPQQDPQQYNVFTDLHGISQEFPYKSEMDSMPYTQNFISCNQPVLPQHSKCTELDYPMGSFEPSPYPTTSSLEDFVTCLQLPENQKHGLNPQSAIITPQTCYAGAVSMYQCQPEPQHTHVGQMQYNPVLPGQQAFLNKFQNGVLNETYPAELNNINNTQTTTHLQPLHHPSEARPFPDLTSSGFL

With `O=C(O)CCC(=O)OC[C@@H](NC(=O)C(Cl)Cl)[C@H](O)c1ccc([N+](=O)[O-])cc1`, the Potency entry in assay [1], in assay [2], in assay [3], in assay [5], in assay [6] and in assay [7] was “inactive” in each case. For the same molecule, the Potency entry in assay [8] is “inactive”. In assay [4], the call was inactive.

`COC(=O)CC(C(C)=O)C(=O)OC` (stereo unspecified): the Potency result in assay [1], in [2], in assay [3], in assay [5], in [7] and in [8] was “inactive” throughout. Further, the Potency result in assay [9] is “inactive”. In addition, the outcome in assay [4] was inactive.

On to `CC(=O)Oc1cccc(O)c1`, for which the Potency result in assay [1], in assay [2], in assay [3], in assay [5] and in assay [8] was “inactive” throughout. In assay [4], the result was inactive.

Consider `CC1CCc2nccnc21` (stereo unspecified), for which the Potency result in assay [1], in [2], in [3], in [5], in assay [6] and in assay [7] was “inactive” each time. Further, the Potency result in assay [8] and in assay [9] was “inactive” in each case. For the same molecule, the call in assay [4] was inactive.

For `CC(C)CC(O)CC(C)C`, the Potency result in [1], in [2], in [3], in [5], in assay [7] and in assay [8] was “inactive” throughout. For the same molecule, in assay [9], the Potency entry was “inactive”. For the same molecule, the molecule was called inactive in assay [4].

Turning to `CC(C)C(O)C(C)(C)CO` (stereo unspecified), the Potency entry in assay [1], in assay [2], in [3], in [5], in assay [6] and in [7] was “inactive” in each case. Further, the Potency entry in assay [8] and in [9] was “inactive” in each case. The result in assay [4] was inactive.

As to `CCSC(=O)N(CC)CC`, the Potency result in assay [1], in assay [2], in assay [3], in assay [5], in [7] and in assay [8] was “inactive” in each case. In addition, the Potency result in assay [9] is “inactive”. Moreover, in assay [4], the molecule was called inactive.

Turning to `CCCCCCCCCCCC(=O)OCC(O)CO` (stereo unspecified), the Potency entry in assay [1], in [2], in [3], in [5], in [6] and in assay [7] was “inactive” each time.

In the case of `C=C(C)C(=O)OCCC(F)(F)C(F)(F)C(F)(F)C(F)(F)C(F)(F)C(F)(F)F`, the Potency entry in assay [1], in [2], in assay [3], in assay [5], in [7] and in assay [8] was “inactive” throughout. Besides, the Potency result in assay [9] was “inactive”. The molecule was called inactive in assay [4].

In the case of `CCCCOC(=O)CCCCC(=O)OCCCC`, the Potency result in [1], in assay [2], in [3], in assay [5], in assay [7] and in [8] was “inactive” throughout. For the same molecule, the Potency result in assay [9] was “inactive”. Besides, in [4], the outcome was inactive.

For the molecule `NC(=O)c1ccccc1[N+](=O)[O-]`, the Potency entry in assay [1], in assay [2], in assay [3], in [5], in assay [8] and in assay [9] was “inactive” in each case. Also, the outcome in assay [4] was inactive.

On to `CCCCCCCCCCCCCOC(=O)CCSCCC(=O)OCCCCCCCCCCCCC`, for which the Potency entry in [1], in assay [2], in assay [3], in assay [5], in assay [6] and in assay [7] was “inactive” each time. Besides, the Potency result in [8] and in [9] was “inactive” throughout. In addition, the molecule was classed as inactive in assay [4].

For `CC(=O)c1ccc[nH]1`, the Potency entry in [1], in assay [2], in assay [10], in [5], in assay [6] and in assay [7] was “inactive” throughout. Besides, the Potency entry in [8] and in assay [9] was “inactive” in each case. The result in assay [4] was inactive.

Take `CC(C)c1ccc(C#N)cc1`: the Potency entry in assay [1], in [2], in assay [10], in assay [5], in assay [6] and in assay [7] was “inactive” each time. Moreover, the Potency entry in assay [8] and in assay [9] was “inactive” throughout. In addition, the molecule was called inactive in assay [4].

With `O=C(O)CNC(=O)c1ccccc1I`, the Potency result in [1], in [2], in [10], in assay [5], in [6] and in assay [7] was “inactive” throughout. The Potency result in assay [8] and in assay [9] was “inactive” each time. The molecule was called inactive in assay [4].

Turning to `Nc1ccc(NC(=O)c2ccc(N)cc2)cc1`, in [1], the Potency is 54.5 µM (active). Moreover, the Potency result in assay [2], in assay [10], in assay [5] and in assay [8] was “inactive” throughout. Besides, the result in [4] was inactive.

On to `CCC(CO)(CO)CO`, for which the Potency entry in assay [1], in assay [2], in assay [10], in assay [5], in assay [6] and in assay [7] was “inactive” in each case. In addition, the Potency entry in assay [8] and in assay [9] was “inactive” in each case. The molecule was classed as inactive in assay [4].
